Screen size: about 6,700 compounds; fewer than 10 were called active. These entries were drawn from the full list. A number with no mark means an inactive call.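 How the source made its calls: active means mean percent activation across replicates above the confirmation screen cutoff of 4.91%; inactive means the rest.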

The target of this experiment is G-protein coupled receptor 151 (Homo sapiens) (UniProt Q8TDV0). Briefly: GPR151 agonism via beta-arrestin recruitment – cell-based, PathHunter beta-arrestin, luminescence, confirmation (AID 1508609). Particulars: GPR151 PathHunter beta-arrestin cells, 90 min, at 11.2 µM, active compounds read high, % of EA-reagent control over plate median.
Chain of G-protein coupled receptor 151 (Homo sapiens) (Q8TDV0 whole entry, looked up): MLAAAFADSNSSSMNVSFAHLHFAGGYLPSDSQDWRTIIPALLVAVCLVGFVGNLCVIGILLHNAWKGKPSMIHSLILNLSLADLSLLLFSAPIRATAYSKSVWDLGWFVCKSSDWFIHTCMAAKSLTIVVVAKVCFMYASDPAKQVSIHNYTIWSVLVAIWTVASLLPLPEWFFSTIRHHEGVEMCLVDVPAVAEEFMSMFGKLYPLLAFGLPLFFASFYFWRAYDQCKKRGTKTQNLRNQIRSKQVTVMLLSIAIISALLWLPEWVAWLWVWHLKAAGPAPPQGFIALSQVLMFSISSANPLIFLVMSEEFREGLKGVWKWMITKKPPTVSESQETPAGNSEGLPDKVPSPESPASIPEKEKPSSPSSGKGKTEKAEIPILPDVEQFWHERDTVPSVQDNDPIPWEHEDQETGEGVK
Regarding `COC(=O)c1c(NC(=O)Nc2ccc(Cl)c(Cl)c2)sc2c1CCCC2`, the activation was 0.7%.
The value for `O=C1NCCN(Cc2ccc(-c3ccccc3)cc2)C1CC(=O)N1CCCCC1` (centres undefined) was 0.39%; that for `Cc1ccc(C)c(CN2CCC(n3nccc3NC(=O)C(C)(C)C)CC2)c1` was 0.69%.
With `CCn1c(COc2ccccc2)nnc1Sc1ccc([N+](=O)[O-])cc1C=O` the figure was 0.71%.
The value for `Cc1cc(N2CCOCC2)ccc1C=C1C(=O)c2ccccc2C1=O` was -0.77%.
With `COC(=O)c1c(-c2ccccc2)csc1NC(=O)c1ccc(OC)c([N+](=O)[O-])c1`, the activation was 0.78%.
Take `Cc1ccc(C(=O)Oc2ccccc2/C=N/N=C2\NC(=O)C(CC(=O)O)S2)cc1` (centres undefined): the activation is -0.38%.
The value for `Cc1ccc(S(=O)(=O)Cn2nnnc2CN2CCN(c3ccccc3F)CC2)cc1` was 1.76%; that for `CCN(CC)c1nc(Nc2ccccc2)nc(Nc2ccccc2)n1` was -0.22%; that for `C=CCn1c2ccccc2c2nnc(SCc3[nH]c(=O)[nH]c3C(=O)CCCCC(=O)OCC)nc21` was 1.2%.
The value for `COC(=O)c1cc(NC(=O)COc2ccc([N+](=O)[O-])cc2)cc(C(=O)OC)c1` was 0.64%; that for `CC(C)COC(=O)c1ccc(NC(=O)C2C3C=CC(C3)C2C(=O)O)cc1` (centres undefined) was 1.05%; that for `O=C(N/N=C\C=C\c1ccccc1)c1ccccn1` was -0.98%.
With `COc1ccc(NC(=S)N2CCN(S(=O)(=O)c3ccc(F)cc3)CC2)c(OC)c1` the figure was -0.28%.
With `Cc1cccn2c(=O)c3cc(C(=O)NC4CCCCC4)c(=N)n(C4CCCCC4)c3nc12`, the activation is -0.69%.
With `OCCC1CN(Cc2ccc3cc(F)ccc3n2)CCN1C1CCCC1` (centres undefined) the figure was 1.64%; with `O=C(Cn1c(=O)n(Cc2ccccc2)c(=O)c2ccccc21)c1ccccc1`, 1.26%.
Consider `CCOc1c(Cl)cc(CNCc2ccccc2)cc1OC`, for which the activation was -0.5%.
On to `COC(=O)c1oc2ccc(Br)cc2c1NC(C)=O`, for which the activation was 0.35%.
The value for `O=C(c1ccc(CNS(=O)(=O)c2ccc(Cl)cc2)cc1)N1CCCC1` was 1.92%; that for `C=CCc1cccc(/C=N/NC(=O)CCC(=O)Nc2ccc(Br)cc2)c1O` was -0.44%.
With `O=C(CN1CCOCC1)Nc1c(Cl)cc(Cl)cc1Cl` the figure was 0.82%.
For `CCOC(=O)c1ccc(NC(=O)c2ncn(-c3ccccc3)n2)cc1`, the activation is 0.02%.
The value for `Cn1ncc2c(NNC(=O)Cc3cccc4ccccc34)ncnc21` was 0.44%.
In the case of `CCCCc1ccc(NC(=O)CN2C(=O)C(C)SC(C)C2=O)cc1` (centres undefined), the activation is 0.42%.
Turning to `COc1ccc(CCNc2cc(C)nc(Nc3cccc(N(C)C)c3)n2)cc1`, the activation was 0.06%.
For `O=C(Nc1ccc(NC(=O)c2cccc3c(Br)cccc23)cc1)c1ccco1`, the activation is 1.13%.
With `COC(=O)[C@@H]1CC(O)CN1C(=O)C12CC3CC(CC(C3)C1)C2` (some centres undefined) the figure was 0.35%; with `CC1=C(C(=O)Nc2cccc(F)c2)C(c2ccccn2)C2=C(CCCC2=O)N1` (centres undefined), 0.25%; with `NC(=S)N/N=C/c1ccc([N+](=O)[O-])cc1`, -0.11%.
The value for `CC(C)C(=O)NC(=S)Nc1ccccc1F` was 0.14%.
With `COc1ccc(C2(NC(=O)CCn3cnc4sc(C)c(C)c4c3=O)CCCCC2)cc1` the figure was 0.69%; with `CCC1=C(C)c2cc3nc(C(=O)OCc4ccccc4)c(C)c-3c(C)n2C1C` (centres undefined), -0.16%.
With `CCN(CC)C(=O)C1CCCN(c2cc(N)nc(N)n2)C1` (centres undefined), the activation was -0.11%.
With `CCC1C(=O)NCCN1Cc1ccc2c(c1)CN(Cc1c[nH]c3ccccc13)CCO2` (centres undefined) the figure was 1.68%; with `CN1C(=O)c2ccc(N3C(=O)c4cccc([N+](=O)[O-])c4C3=O)cc2C1=O`, -0.57%.
The value for `Cc1ccc[n+](-c2ncnc(N)c2[N+](=O)[O-])c1` was -0.67%; that for `COc1cccc(-c2ocnc2C(=O)Nc2ccc3nc(-c4cccnc4)oc3c2)c1` was 0.94%; that for `O=C(c1cc([N+](=O)[O-])ccc1NC1CCCCC1)N1CCOCC1` was -1.3%.
The value for `C=CCN1C(=O)CC(C(=O)OC)C12CCN(C1CCN(C(=O)OCC)CC1)CC2` (centres undefined) was -0.6%; that for `Cc1cccc(-n2nc3c(c2NC(=O)CCC2CCCCC2)CS(=O)(=O)C3)c1C` was 0.42%; that for `COc1ccc(C2C(C#N)=C(N)Oc3c2c(C)nn3-c2ccccc2)cc1` (centres undefined) was 0.69%.
Consider `CC(=O)c1ccc(NC(=O)c2ccc(CN(c3ccc(C)c(C)c3)S(C)(=O)=O)cc2)cc1`, for which the activation was -0.1%.
The value for `CC1CCCC(NCc2c(C(=O)O)n(Cc3ccc(Cl)cc3)c3ccccc23)C1C` (centres undefined) was 0.3%.
With `Cc1cccc(C)c1-n1c(=S)sc2c(=O)n(-c3cccc(Cl)c3)c(SCC#N)nc21` the figure was 2.02%; with `CCCCc1ccc(N=Cc2nc(-c3cccc4ccccc34)oc2O)cc1`, -1.01%; with `Cc1ccc(N2C(=O)CC(N3CCN(Cc4ccc(Cl)cc4)CC3)C2=O)cc1Cl` (centres undefined), 0.04%.
The value for `Oc1ccc(Cn2cc[nH]c2=S)cc1` was -0.7%; that for `CC(C)NC(=O)/C=C/c1ccccc1Cl` was -0.37%; that for `COc1ccc(C(=O)CSc2nc3sc4c(c3c(=O)n2-c2ccc(Cl)cn2)CCCC4)c(F)c1` was -0.67%.
With `NC(=O)C1CCN(C(=O)c2ccc(-c3ccccc3)cc2)CC1`, the activation was -1.12%.
The value for `COCCNC(=S)N1CCN(c2ccccc2OC)CC1` was 0.65%; that for `Cc1ccc(-c2nnc(N3CCOCC3)c3ccccc23)cc1S(=O)(=O)N1CCN(C)CC1` was -0.46%.
With `CC(C)n1c(=O)[nH]c2c(C(N)=O)nc(-c3ccc(-c4ccccc4)cc3)nc21` the figure was -0.04%; with `COc1ccc(OC)c(/C=N/n2nnnc2N)c1`, -0.17%; with `O=C(NCc1ccsc1)c1ccc(-n2cccc2)cc1`, 0.53%.
The value for `C=CCc1ccccc1OCCN1CCNCC1` was -0.14%; that for `Cc1ccc(S(=O)(=O)NCC(c2cccnc2)N2CCN(c3ccc(F)cc3)CC2)cc1` (centres undefined) was -0.45%.
`CC(=O)NC(CC(=O)O)c1ccc(F)cc1` (centres undefined): the activation was 0.27%.
With `CC(=O)c1c(C)[nH]c(C(=O)N2CCN(c3ccc(Cl)cc3)CC2)c1C` the figure was -0.42%.
Regarding `CC(=O)Oc1cccc(N2C(=O)C3C4c5ccccc5C(C)(c5ccccc54)C3C2=O)c1` (centres undefined), the activation is -0.54%.
With `O=C(CC1C(=O)NCCN1Cc1ccc2ccccc2c1)NCCCn1cccn1` (centres undefined) the figure was 0.42%; with `CC(=O)Oc1cc2c(C(=O)NCCN3CCOCC3)c(C)oc2c2ccccc12`, -0.37%.
The value for `CCOc1ccc(NC(=O)COc2cccc(C)c2C)cc1` was 0.66%.
The value for `Cc1cc2c(cc1S(=O)(=O)CCC(=O)Nc1ccccc1Cl)OCC(=O)N2` was 0.39%.
Regarding `O=C(CC12CC3CC(CC(C3)C1)C2)Nc1ccc2oc(=O)ccc2c1`, the activation was -0.22%.
The value for `CCOc1cc(C2C3=C(CCCC3=O)NC3=C2C(=O)CCC3)cc(Br)c1OCC` was 0.37%; that for `COc1ccc([N+](=O)[O-])cc1NC(=O)C1CC(Cl)=CCC1C(=O)O` (centres undefined) was 0.92%; that for `Brc1cnc(NC2CCCCC2)nc1` was 1.03%.
The value for `COc1cc(-c2coc3cc(O[C@@H]4O[C@H](CO)[C@@H](O)[C@H](O)[C@H]4O)c(OC)c(O)c3c2=O)cc(O)c1OC` was -0.2%.
The value for `COc1ccc(OC)c(S(=O)(=O)Oc2ccc(Cl)c3cccnc23)c1` was 0.21%; that for `O=C(NCCO)c1cnc(NC2CCN(Cc3ccccc3)CC2)s1` was 0.92%.
Take `COc1ccc(C=O)cc1OCc1ccc(F)cc1`: the activation was -0.07%.
With `C=C(C)CSc1nc2sc3c(c2c(=O)n1-c1ccc(OC)cc1)CC(C)(C)OC3` the figure was 0.13%; with `COC(=O)C1=CN(Cc2ccc(Cl)cc2)C=C(C(=O)OC)C1c1cc(OC)c(O)c(OC)c1`, 0.02%.
With `Nc1nc(NC(=O)/C=C/c2ccc(F)cc2)nn1-c1ccccc1` the figure was 0.79%; with `COCCNc1nc2nonc2nc1N(C)Cc1ccncc1C`, 1.1%.
With `CC(C)N1CCc2c(sc(NC(=O)Cc3ccccc3)c2C#N)C1` the figure was 0.16%; with `CC(C)c1ccc(CN[C@H]2C[C@H]3C(=O)N[C@@H](COCc4ccccc4)C(=O)N3C2)cc1`, 0.67%; with `CC(C)n1c(Nc2ccc3ncccc3c2)nc2c(NC3CC3)ncnc21`, -0.12%.
As for `Cc1ccc(/C=C2/C(=O)NC(=O)N(c3ccccc3)C2=O)cc1[N+](=O)[O-]`, the activation is 0%.
The value for `CN(C)c1cccc(Nc2cc(C(=O)Nc3ccc(N4CCOCC4)cc3)ccn2)c1` was -1.31%; that for `O=C(Nc1ccc(N2CCCC2=O)cc1)c1cncc(Br)c1` was 0.8%; that for `COc1cc(Nc2ccnc(Nc3ccc(N4CCOCC4)cc3)n2)cc(OC)c1OC` was 3.41%.
The value for `COc1ccc(COC(=O)NNC(=O)c2cccc(Cl)c2)cc1` was -0.17%; that for `CCOC(=O)C(C(=O)c1ccccc1)C1(O)C(=O)c2ccccc2C1=O` (centres undefined) was -0.37%; that for `CCC(CC)C(=O)N1CCN(Cc2nc3sc(C)c(C)c3c(=O)[nH]2)CC1` was 0.36%.
With `CCC(=O)Nc1cc(C(=O)O)ccc1C` the figure was 0.34%.
Consider `CCOC(=O)c1[nH]c2ccc(OC)cc2c1NC(=O)CN(C)C`, for which the activation is 0.64%.
The value for `COc1ccc(C2=NN(C(=O)c3cc(OC)c(OC)c(OC)c3)C(c3ccc(Cl)cc3)C2)cc1OC` (centres undefined) was 0.2%; that for `Cc1ccc(N2C(=O)CC(NCCN3CCOCC3)C2=O)cc1` (centres undefined) was 0.27%.
The value for `c1cncc(Nc2nc(NC3CC3)c3ncn(C4CCCCC4)c3n2)c1` was -0.06%; that for `CCCCOC(=O)C1=C(C)NC2=C(C(=O)CCC2)C1c1cccc([N+](=O)[O-])c1` (centres undefined) was -0.99%.
The value for `CC(=O)Nc1ccc(NC(=O)c2ccc3nc(Br)sc3c2)cc1` was -0.12%; that for `O=C(COc1ccc([N+](=O)[O-])cc1)Nc1ccc2oc(-c3cccc(F)c3)nc2c1` was 0.23%; that for `COCC(=O)Nc1c(I)c(C(=O)NCC(O)CO)c(I)c(C(=O)N(C)CC(O)CO)c1I` (centres undefined) was -0.27%.
Take `CCN(CC)C(=O)C1CCCN(c2ncc(C)c(NCc3cccc(C(F)(F)F)c3)n2)C1` (centres undefined): the activation is 1.13%.
Take `COc1ccc2nc(/C(C#N)=C\c3cc4c(cc3OC)OCO4)[nH]c2c1`: the activation was 0.91%.
The value for `Cc1cc(Nc2ccc(F)cc2)n2cnnc2n1` was 1.15%; that for `CN(Cc1ccccc1)C(=O)c1nc2ccc(-c3cn[nH]c3)cc2s1` was 0.57%.
With `O=C(/C=C/c1ccccc1)c1ccccc1O` the figure was -0.11%; with `COC(=O)Cn1ncc2c3ccccc3n(Cc3cccc(Cl)c3)c2c1=O`, 0.15%; with `COc1ccc(CCNC(=S)NCc2cc(C)n(C)n2)cc1OC`, -0.26%.
As for `O=C1/C(=C\c2ccccc2)C(N2CCOCC2)=NN1c1ccc([N+](=O)[O-])cc1`, the activation was 0.23%.
With `CC12CCC(C(=O)NC3CCCCC3)(OC1=O)C2(C)C` (centres undefined), the activation is 0.51%.
Consider `CN(Cc1nc(-c2ccc3c(c2)OCO3)no1)C1CCCc2ccccc21` (centres undefined), for which the activation is 0.68%.
Regarding `COc1ccc(-c2noc(-c3ccccc3Cl)n2)cc1`, the activation is -0.15%.
As for `Cc1ccc2c(c1)N(CC(=O)N1CCC(C)CC1)C(=O)c1cccnc1O2`, the activation was 0.11%.
The value for `CC(/C=N\NC(=O)CSc1nc(C)cc(C)n1)=C\c1ccccc1` was -1.7%.

Values taken from PubChem BioAssay AID1508609 (The Scripps Research Institute Molecular Screening Center, 2020).
